# Bioassay records: PubChem BioAssay, National Center for Advancing Translational Sciences (NCATS)
# Sfp inh: Sfp phosphopantetheinyl transferase inhibition. Q9F4F7. Biochemical Sfp PPTase activity, qHTS. Potency, µM, hits mostly inhibitors. actives 3.5% (n = 310,000); active means well fitted curve in the direction sought with a large enough effect; inconclusive means small, poorly fitted or top-dose-only effect, or another doubt; inactive means no such curve, though single readings can be large; an effect the other way counts as inactive or inconclusive;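 further: the enzyme is Sfp with the accession as filed and its product quenches rhodamine fluorescence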
#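 After 15 min at room temperature with compound, 15 nM Sfp received 5 uM rhodamine-CoA plus 12.5 uM BHQ-2-ybbR (50 mM Hepes pH 7.6, 10 mM MgCl2). Rate came from the fluorescence difference over 30 min, ex 525/em 598 nm.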
# Coupling enz: inhibits coupling enzyme system, counter-screen for aldolase hits. coupling enzyme system counterscreen, AmpLite Red fluorescence. activity change, negative = inhibition, % at 58.2 µM, hits read low. actives 0.67% (n = 290,000); in the data active means activity change below about -30%
#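 First, compound is pin-transferred into glyceraldehyde-3-phosphate coupling-enzyme reagent at 57.5 uM final and held 10 min at RT. Next, substrate, coupling system and AmpLite Red are added. After 20 min RT, fluorescence (525/598 nm) is read.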
# NPSR antag: blocks cAMP signaling of the human neuropeptide S receptor. CHO-NPSR cells, cAMP TR-FRET, antagonist mode. actives 1% (n = 220,000). Q6W5P4. Potency, µM (series often up to 38.3 µM), usual class: inhibitors; active means well fitted curve in the direction sought with a large enough effect; inconclusive means small, poorly fitted or top-dose-only effect, or another doubt; inactive means no such curve, though single readings can be large; an effect the other way counts as inactive or inconclusive; further: nearly all actives have a fitted effect of over 50% in size
# ALDH1A1 inh: blocks purified human ALDH1A1 activity | Purified ALDH1A1, NADH fluorescence, propionaldehyde substrate | Potency, µM (highest dose often 75.3 µM), usual class: inhibitors | actives 7.3% (n = 220,000) | AID 1030
# Target sequence (P00352 whole entry, looked up): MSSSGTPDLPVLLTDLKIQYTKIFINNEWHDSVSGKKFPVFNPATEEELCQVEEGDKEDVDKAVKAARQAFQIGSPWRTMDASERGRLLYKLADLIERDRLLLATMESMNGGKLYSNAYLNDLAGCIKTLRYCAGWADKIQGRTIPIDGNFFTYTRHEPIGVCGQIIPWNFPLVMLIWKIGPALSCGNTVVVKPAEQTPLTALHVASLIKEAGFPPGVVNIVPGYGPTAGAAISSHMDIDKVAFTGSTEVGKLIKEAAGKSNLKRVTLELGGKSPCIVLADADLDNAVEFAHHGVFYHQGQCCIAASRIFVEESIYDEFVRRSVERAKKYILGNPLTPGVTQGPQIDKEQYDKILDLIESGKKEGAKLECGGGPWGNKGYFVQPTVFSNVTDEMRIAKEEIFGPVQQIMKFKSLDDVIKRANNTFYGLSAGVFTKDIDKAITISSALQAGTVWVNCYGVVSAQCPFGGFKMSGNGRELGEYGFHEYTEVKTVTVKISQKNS
# GoLoco inh red: blocks human Gai1 binding to RGS12 GoLoco peptide, red readout; Potency, µM (highest dose often 61.6 µM), most hits filed as inhibitors; AID 880; Gai1:RGS12 GoLoco peptide FP, rhodamine, 10 min; actives 0.44% (n = 230,000); P63096; active means well fitted inhibition curve with a large enough effect, not every such curve was filed as active; inactive means no such curve, though single readings can be large or run the other way; further: nearly all actives have a fitted effect of over 30% in size
# JMJD2E inh: blocks human JMJD2E demethylase activity; JMJD2E catalytic domain, FDH-coupled NADH fluorescence (FDH is formaldehyde dehydrogenase); Potency, µM (highest dose often 57.1 µM), most hits filed as inhibitors; B2RXH2; actives 1.6% (n = 230,000); further: nearly all actives have a fitted effect of over 50% in size
# A number is an active result; - = inactive; ? = inconclusive; . = not tested or not shown; [ ] = another dose, or the depositor's remark. Only some compounds are listed: those with a hit (about 8.5% of all), similar ones and a draw of the others. Unless noted, the call rests on the fitted dose curve; in most records, active means well fitted inhibition curve with a large enough effect (not every such curve was filed as active); inconclusive means small, poorly fitted or top-dose-only effect, or another doubt; inactive means no such curve, though single readings can be large or run the other way.
SMILES,Sfp inh,Coupling enz,NPSR antag,ALDH1A1 inh,GoLoco inh red,JMJD2E inh
COc1ccc(C(NC(=O)c2ccc(F)cc2)c2ccccc2)cc1 (configuration not stated),-,-,-,22µM,.,-
CC1Cc2ccccc2N1C(=O)CN1C(=O)C(=O)N(Cc2ccccc2)C1=O (configuration not stated),-,-,-,31.6µM,-,-
COc1ccc(C(=O)NCc2ccc3[nH]c(C)cc3c2)cc1OC,-,-,-,20µM,-,-
CCCS(=O)(=O)N1CCC(C(=O)NC2CCCCC2C)CC1 (configuration not stated),-,-,-,10µM,.,-
O=C(CNC(=O)C1CCCCC1)NNC(=O)c1ccccc1Br,-,.,.,.,.,.
CN(Cc1ccccc1)c1ccc(S(=O)(=O)N2CCC(C(=O)O)CC2)cc1[N+](=O)[O-],-,-,-,-,-,-
S=c1[nH]nc(-c2cccnc2)n1/N=C/c1ccco1,40µM,-,-,?,-,-
Cc1c(Cl)cccc1NC(=S)Nc1ccc2[nH]c(=O)[nH]c2c1,56µM,-,-,.,-,-
N#CCC(=O)N/N=C\c1cc(Br)ccc1OC/C=C/c1ccccc1,-,.,.,.,.,.
Oc1ccc(Br)cc1/C=N/n1c(C2CCCCC2)n[nH]c1=S,-,-,.,.,.,.
CCOC(=O)Nc1sc(C)c(C)c1C(=O)OCC,-,-,-,-,-,-
CCN(CC)c1ncc(C#N)c(N)n1,-,-,-,.,-,-
Cc1ccc(Cn2cccc2/C=N/NC(=S)Nc2ccc(C)cc2)cc1,-,-,-,-,-,-
C/C(=N/NC(=O)CSc1nc2ccccc2s1)c1ccncc1,-,-,-,20µM,-,-
CC(=O)N1CCN(C(=O)c2cc(=O)c3ccccc3o2)CC1,-,-,.,.,.,.
O=C1OCC(c2ccccc2)=C1c1ccccc1,-,-,.,.,.,.
CCOc1ccc(NC(=O)Cn2ncc3ccccc32)cc1,-,-,.,.,.,.
O=S(=O)(c1ccc(NC(=S)NN=C2CCCCC2)cc1)N1CCOCC1,-,-,-,14µM,-,?
O=C(NCC(=O)N1CCN(Cc2ccccc2)CC1)c1ccc(Br)o1,-,-,.,.,.,.
CNC(=O)c1c(C)[nH]c(=S)c(C#N)c1-c1ccco1,8.9µM,-,-[7.67 µM],.,-,32µM
CC(C)=C1C2CCC1C1C(=O)N(c3nc(-c4ccccc4)c(C)s3)C(=O)C21 (configuration not stated),-,-,-,?,-,-
CCOC(=O)C1=NOC2C3CC(C12)C1C(=O)N(CCc2ccc(OC)c(OC)c2)C(=O)C31 (configuration not stated),-,-,-,.,-,-
Cc1sc(NC(=O)CSc2nc(N)cc(N)n2)c(C#N)c1C,-,-,-,.,-,-
CCOC(=O)c1c(N)sc(C(=O)OC)c1C,56.2µM,-,-,?,-,-
NCc1nnn(Cc2ccccc2)c1N,.,.,.,-[13.5 µM],-[14.2 µM],.
SMILES,Sfp inh,Coupling enz,NPSR antag,ALDH1A1 inh,GoLoco inh red,JMJD2E inh
CN(C)S(=O)(=O)c1cccc(-c2csc(N/N=C/c3ccco3)n2)c1,14µM,-,-,.,-,-
CCOc1ccc(CN2CCN(C3CCSCC3)CC2CCO)cc1 (configuration not stated),-,-,-,-,-,-
COc1ccc(-c2cnnc(N/N=C/c3ccc(O)c(O)c3)n2)cc1,-,-,-,-,-,25µM
Cc1cc(C2=NNC(=NCCc3ccccc3)SC2)c(C)n1-c1c(C)n(C)n(-c2ccccc2)c1=O,-,-,-,.,-,-
O=C(NCc1ccc2c(c1)OCO2)C1CCC(CNS(=O)(=O)c2ccccc2)CC1 (configuration not stated),-,-,-,6.31µM,-,-
NC(=S)NNc1cccc(Cl)c1,40µM,-,-,1.6µM,-,-
C/C(=N/NC(=O)CSc1nc2ccccc2n1C)c1ccncc1,-,-,-,10µM,-,-
COc1ccc(C2NC(=O)NC(O)(C(F)(F)F)C2C(=O)c2ccccc2)cc1OC (configuration not stated),-,-,-,31.6µM,-,-
CCOC(=O)c1c(N)sc2c1CCC(C)C2 (configuration not stated),50.1µM,-,-,12.6µM,-,?
COC1C=CO[C@@]2(C)Oc3c(C)c(O)c4c(O)c(c(C=NN5CCN(C)CC5)c(O)c4c3C2=O)NC(=O)/C(C)=C\C=CC(C)C(O)[C@@H](C)C(O)C(C)[C@H](OC(C)=O)C1C (some centres not stated),-,-,.,-,-,13µM
CN1CCN(C(=S)c2cn(Cc3ccccc3F)c3ccccc23)CC1,-,-,-,-,-,-
C=CCn1c(-c2csc(-c3ccccc3)n2)n[nH]c1=S,-,-,?,0.11µM,-,-
Cn1c(CSCc2ccc(Cl)cc2)nnc1SCC(=O)Nc1nc2ccccc2s1,-,-,-,-,-,-
Cc1ccc(C)c(NC(=O)CSc2nncn2C)c1,-,-,.,.,.,.
